Hits are enriched below; roughly 22% of the tested compounds scored in any of these assays.
cytoskel mod: alters cytoskeleton assembly in HUVEC cells; inhibition, % at 2 µM; hit rate 0.18% among 91,000; HUVEC TNFa F-actin phalloidin imaging, high content; AID 836;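 active = inhibition above the batch mean plus 3 SD and confirmed as a hit by visual image inspection, cut at about 30% in these data, passing the limit was not always enough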
CYP2C9 act: activators of human CYP2C9. AID 1024. activation factor at 5 µM. recombinant CYP2C9, luciferin-H conversion, luminescence; hits give high values; factor 1 = untreated enzyme, 0 = blocked. P11712. hit rate 1.4% among 96,000;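 active = activation factor of 2 or more for CYP2C9 at a 5 µM dose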;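 also: 0 = sulfaphenazole-blocked wells and 1 = vehicle-only wells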
CYP2C19 activ: activators of human cytochrome P450 2C19. 96,000 tested, under 10 active. recombinant CYP2C19, luciferin-H EGE luminescence; hits give high values; 0 = fully inhibited enzyme, 1 = untreated enzyme. AID 1025. P33261. activation factor at 5 µM;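 active = activation factor of at least 2 at 5 µM in the primary screen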;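 also: 0 = wells with 2.5 mM tranylcypromine and 1 = vehicle-only wells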
Target sequence (P33261 whole entry, looked up): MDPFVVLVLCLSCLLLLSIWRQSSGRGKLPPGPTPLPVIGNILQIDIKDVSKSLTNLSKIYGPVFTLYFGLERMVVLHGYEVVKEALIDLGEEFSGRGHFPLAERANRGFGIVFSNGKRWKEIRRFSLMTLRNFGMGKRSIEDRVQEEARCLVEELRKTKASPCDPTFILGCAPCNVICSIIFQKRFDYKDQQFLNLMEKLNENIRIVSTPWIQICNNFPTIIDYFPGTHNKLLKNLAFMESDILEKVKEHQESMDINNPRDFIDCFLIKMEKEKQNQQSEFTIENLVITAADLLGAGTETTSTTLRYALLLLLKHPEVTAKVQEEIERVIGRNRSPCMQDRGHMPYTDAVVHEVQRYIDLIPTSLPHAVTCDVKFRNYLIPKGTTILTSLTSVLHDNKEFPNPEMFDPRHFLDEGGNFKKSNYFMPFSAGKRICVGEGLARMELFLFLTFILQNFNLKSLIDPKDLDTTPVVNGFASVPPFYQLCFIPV
CYP2C9 inh: inhibitors of human CYP2C9; P11712; CYP2C9 Supersomes, luciferin-H conversion, luminescence; inhibition, % at 5 µM; hit rate 20% among 96,000;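 active = blocking of liver enzyme CYP2C9 beyond about 50% at 5 µM, limit read from the data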
CYP2C19 inhib: inhibitors of human CYP2C19; CYP2C19 Supersomes, luciferin-H EGE luminescence, 30 min; inhibition, % at 5 µM; hit rate 21% among 96,000;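 active = CYP2C19 inhibition above a set limit at 5 µM in the primary screen, cut at about 50% in these data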;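 also: plate controls were negative control wells for no effect and 2.5 mM tranylcypromine positive control for full effect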
E-sel TNF inh: blocks E-selectin expression induced by TNF alpha | HUVEC TNFa-induced E-selectin immunofluorescence, high content | inhibition, % at 2 µM | hit rate 0.71% among 120,000 | AID 1246;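 active = inhibition above the batch mean plus 3 SD, and confirmed as a hit on visual image review, cut at about 43% in these data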;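 also: 0% = TNF-stimulated DMSO wells and 100% = unstimulated control wells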
An asterisk follows results filed as active; . = not tested or not shown.

SMILES | cytoskel mod | CYP2C9 act | CYP2C19 activ | CYP2C9 inh | CYP2C19 inhib | E-sel TNF inh
CCCN(CC1CC1)C(=O)COC(=O)c1ccc2c(c1)C(=O)N(c1ccc(OCC)cc1)C2=O | . | . | . | . | . | -17.0
CCCn1c2ccccc2c2nnc(SCC(=O)Nc3cc(C)on3)nc21 | . | 0.7 | 1 | 32.7 | 4.0 | 17.0
O=C(Cc1cccs1)NCCN1CCOCC1 | . | . | . | . | . | 36.6
O=S(=O)(NC1CCCCC1)c1ccc(Br)cc1 | . | 0.7 | 0.2 | 26.0 | 79.8* | -19.7
COc1ccc(CNC(=O)CSc2nnnn2C)cc1OC | . | . | . | . | . | -70.1
COC(=O)COc1ccc(S(=O)(=O)NC2CCCCCC2)cc1 | -2.2 | 0.1 | 0.1 | 87.7* | 93.8* | -5.3
COc1ccc(-c2nc(CSCC(=O)NC3CCCc4ccccc43)c(C)o2)cc1OC (stereo not drawn) | 4.6 | 0.3 | 0.4 | 66.1* | 60.6* | 5.4
CCOC(=O)c1cnc2c(OC)cccc2c1N1CCN(c2ccccc2OC)CC1 | -5.6 | 0.5 | 0.9 | 46.2 | 7.3 | .
COc1ccccc1/C=N/n1c(C)nnc1-n1nc(C)cc1C | . | 1.1 | 1 | -6.1 | 2.4 | 19.8
CCOC(=O)n1c(=O)n(Cc2cccc(F)c2)c2ccccc21 | . | . | . | . | . | 10.8
CCn1cnc2cc(NCc3cccc(OC)c3O)ccc21 | -2.7 | 1 | 0.6 | 3.4 | 37.3 | 6.2
CC(C/C=N/NC(=O)COc1cc(Cl)ccc1Cl)c1ccccc1 (stereo not drawn) | 29.2 | 0.9 | 0.3 | 11.4 | 70.0* | -13.1
CCOC(=O)C(Sc1n[nH]c(N)n1)c1ccccc1 (stereo not drawn) | 12.3 | 0.8 | 0.8 | 18.8 | 16.6 | .
Nc1ccc(Nc2nc(-c3ccncc3)cs2)cc1 | 21.3 | 0.4 | 0.4 | 62.5* | 61.2* | 28.0
CC(=O)c1cc(F)c(N2CCCCCC2)cc1C | -20.8 | . | . | . | . | 17.1
COc1cc(C(=O)N2CCN(c3ccc(C)cc3C)CC2)cc(OC)c1OC | . | 0.8 | 0.8 | 16.6 | 17.9 | -33.9
c1ccc(-c2nc(NCC3CCCO3)c3oc4ccccc4c3n2)cc1 (stereo not drawn) | -0.9 | 0.9 | 0.8 | 14.5 | 15.1 | 11.9
O=C(O)c1ccc(NC(CSCc2cccc(F)c2)C(=O)O)c([N+](=O)[O-])c1 (stereo not drawn) | . | 0.4 | 1.2 | 61.9* | -15.2 | 3.8
O=C(Cn1c2c(c(-c3ccccc3)cc1=O)CCCC2)N1CCCCCC1 | . | . | . | . | . | -11.8
O=C(CN(c1ccc(Cl)c(C(F)(F)F)c1)S(=O)(=O)c1ccccc1)N/N=C/c1cccc2c1OCCO2 | -11.9 | 0.4 | 0.5 | 59.8* | 46.0 | -31.5
CCCN(CCC)CC(O)COc1ccc2c(c1)OCO2 (stereo not drawn) | . | . | . | . | . | -15.5
O=C(CN1C(=O)COc2ccccc21)NCc1ccc(C(=O)O)cc1 | -19.5 | 1 | 1.1 | -1.3 | -8.7 | 3.9
CSc1nc2ccc(S(=O)(=O)N3CCCCC3)cc2s1 | . | 0.8 | 0.6 | 16.9 | 40.7 | -0.1
Cc1ccc(C(=O)N/N=C\c2ccc(OC(=O)c3cccs3)cc2)cn1 | . | . | . | . | . | 30.2
CCc1ccc(C2C3=C(CC(C)(C)CC3=O)Nc3c2c(=O)[nH]c2nc(C)nn32)cc1 (stereo not drawn) | -30.9 | 1 | 1 | 3.1 | 0.3 | 18.3
SMILES | cytoskel mod | CYP2C9 act | CYP2C19 activ | CYP2C9 inh | CYP2C19 inhib | E-sel TNF inh
CC(C)(C)OC(=O)N[C@@H](Cc1ccccc1)c1nnc(SCC(=O)O)o1 | 34.7 | 0.4 | 1 | 56.4* | 3.1 | .
Cc1onc(-c2ccccc2Cl)c1C(=O)Nc1cccc(-c2cn3cccnc3n2)c1 | -3.1 | 0.2 | 0.4 | 84.8* | 61.5* | -15.3
COc1ccc(S(=O)(=O)NCCC(=O)NC(C)c2ccccc2)cc1 (stereo not drawn) | 2.0 | 1.9 | 1 | -93.9 | 1.5 | -11.8
CCOc1ccccc1NC(=O)NS(=O)(=O)c1ccc(C)cc1 | -27.8 | 0.1 | 0.8 | 90.8* | 20.5 | 31.3
CC(C)(C)c1cc(CCC(=O)N2CCNCC2)c(C(C)(C)C)cc1O | 2.2 | 0.3 | 0.9 | 74.4* | 5.9 | -22.7
Cc1ccc(S(=O)(=O)NCCOc2nc(N(C)C)nc(N3CCOCC3)n2)cc1 | -4.7 | 0.6 | 0.9 | 39.9 | 13.7 | 34.2
CCc1nc(SCC(=O)N2CCCc3ccccc32)c2oc3ccccc3c2n1 | -35.4 | 0.3 | 0.6 | 73.8* | 39.4 | 9.0
CN1CC(c2ccc(Cl)c(Cl)c2)[C@@]2(COc3ccccc3C2=O)[C@@]12C(=O)Nc1ccccc12 (stereo partly drawn) | . | 0.2 | 1 | 77.3* | -2.5 | .
Cc1noc(C)c1COc1cccc(C(=O)Nc2ccc(OCc3ccccc3)cc2)c1 | -11.1 | 0.3 | 0.4 | 73.1* | 62.5* | -19.3

High-throughput results from PubChem.
